Key:
Experiment in all cases: DAPPL (digital affinity profiling via proximity ligation, sequencing); 10 mM Tris-HCl pH 7.5, 50 mM NaCl, 1 mM DTT, 4% glycerol, room temperature, 30 min; GST-TFs on glutathione beads, 16-mer random dsDNA library, 0.1% formaldehyde crosslink after washing; high values mean tight binding
Details in all cases: protein: recombinant; tags: N-terminal GST; dsDNA, one strand shown
FLI1 = target: T1, FLI1 (Homo sapiens, UniProt Q01543 1-452)
T1 sequence: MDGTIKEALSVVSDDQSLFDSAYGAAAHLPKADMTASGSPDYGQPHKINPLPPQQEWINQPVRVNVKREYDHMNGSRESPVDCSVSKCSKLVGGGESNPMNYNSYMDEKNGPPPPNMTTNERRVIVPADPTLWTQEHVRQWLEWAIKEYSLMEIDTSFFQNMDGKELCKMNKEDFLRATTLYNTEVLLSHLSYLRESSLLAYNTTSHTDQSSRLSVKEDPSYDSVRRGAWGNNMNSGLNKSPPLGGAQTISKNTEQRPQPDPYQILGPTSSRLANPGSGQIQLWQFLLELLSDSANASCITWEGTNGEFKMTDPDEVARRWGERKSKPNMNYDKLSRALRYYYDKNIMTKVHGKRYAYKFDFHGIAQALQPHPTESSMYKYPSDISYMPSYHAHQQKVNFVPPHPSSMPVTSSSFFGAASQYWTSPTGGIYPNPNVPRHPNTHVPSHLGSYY
In short: (§1)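 After expression in yeast as GST fusions, human transcription factors were bound to glutathione beads, DNA-barcoded and mixed with a tag-only sample. The pools were incubated with 200 nmole of a 16-mer random double-stranded DNA library in Tris/NaCl/DTT/glycerol buffer (30 min, room temperature), washed and crosslinked with 0.1% formaldehyde. Proximity ligation with BsaI/T4 ligase ran for 1 h at 37 °C, before PCR amplification and sequencing on an Illumina NextSeq500. Binding signal is a hexamer's read frequency for a factor divided by its frequency for the tag-only sample.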

ELK1 = target: T2, ELK1 (Homo sapiens, UniProt P19419 1-428)
T2 sequence: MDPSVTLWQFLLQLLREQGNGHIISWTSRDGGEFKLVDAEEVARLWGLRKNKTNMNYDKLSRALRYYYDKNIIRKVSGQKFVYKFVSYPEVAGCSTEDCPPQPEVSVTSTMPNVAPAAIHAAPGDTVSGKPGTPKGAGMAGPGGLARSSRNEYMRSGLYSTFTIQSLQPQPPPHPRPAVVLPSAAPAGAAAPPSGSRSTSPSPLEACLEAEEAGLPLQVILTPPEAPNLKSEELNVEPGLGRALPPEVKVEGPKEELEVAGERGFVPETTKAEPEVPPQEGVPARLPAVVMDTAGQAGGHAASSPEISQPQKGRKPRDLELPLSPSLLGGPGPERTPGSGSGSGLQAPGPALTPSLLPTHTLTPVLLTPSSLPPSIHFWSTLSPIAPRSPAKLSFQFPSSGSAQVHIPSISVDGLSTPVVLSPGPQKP
In short: as §1

GABPA = target: T3, GABPA (Homo sapiens, UniProt Q06546 1-454)
T3 sequence: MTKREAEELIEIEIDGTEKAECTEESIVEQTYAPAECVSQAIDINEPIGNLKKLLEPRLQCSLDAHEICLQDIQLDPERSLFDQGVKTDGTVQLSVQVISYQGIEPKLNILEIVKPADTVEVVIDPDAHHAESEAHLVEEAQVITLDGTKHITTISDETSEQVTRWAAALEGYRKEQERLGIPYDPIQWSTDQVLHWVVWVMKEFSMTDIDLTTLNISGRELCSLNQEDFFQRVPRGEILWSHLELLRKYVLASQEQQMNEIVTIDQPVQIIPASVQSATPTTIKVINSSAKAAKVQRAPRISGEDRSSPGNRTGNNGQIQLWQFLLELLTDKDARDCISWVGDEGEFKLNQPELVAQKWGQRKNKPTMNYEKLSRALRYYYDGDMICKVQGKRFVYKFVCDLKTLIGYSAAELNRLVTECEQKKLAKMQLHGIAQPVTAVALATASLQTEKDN
In short: as §1

ERG = target: T4, ERG (Homo sapiens, UniProt P11308 1-479)
T4 sequence: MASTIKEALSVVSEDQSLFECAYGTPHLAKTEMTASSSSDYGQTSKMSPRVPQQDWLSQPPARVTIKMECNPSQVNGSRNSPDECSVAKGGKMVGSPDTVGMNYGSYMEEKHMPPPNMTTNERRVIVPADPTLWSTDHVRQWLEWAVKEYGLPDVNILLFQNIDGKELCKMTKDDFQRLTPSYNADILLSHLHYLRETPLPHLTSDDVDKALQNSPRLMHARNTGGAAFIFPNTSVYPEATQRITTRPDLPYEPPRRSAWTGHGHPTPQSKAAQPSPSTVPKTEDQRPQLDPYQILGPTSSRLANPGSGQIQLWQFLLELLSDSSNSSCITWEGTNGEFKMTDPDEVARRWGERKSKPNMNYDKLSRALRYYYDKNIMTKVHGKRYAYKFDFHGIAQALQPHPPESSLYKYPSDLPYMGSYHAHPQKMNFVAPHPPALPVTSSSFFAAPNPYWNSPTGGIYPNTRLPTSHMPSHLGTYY
In short: as §1

ELF1 = ELF1 (Homo sapiens, UniProt P32519 1-619)
Sequence of ELF1 (P32519 whole entry): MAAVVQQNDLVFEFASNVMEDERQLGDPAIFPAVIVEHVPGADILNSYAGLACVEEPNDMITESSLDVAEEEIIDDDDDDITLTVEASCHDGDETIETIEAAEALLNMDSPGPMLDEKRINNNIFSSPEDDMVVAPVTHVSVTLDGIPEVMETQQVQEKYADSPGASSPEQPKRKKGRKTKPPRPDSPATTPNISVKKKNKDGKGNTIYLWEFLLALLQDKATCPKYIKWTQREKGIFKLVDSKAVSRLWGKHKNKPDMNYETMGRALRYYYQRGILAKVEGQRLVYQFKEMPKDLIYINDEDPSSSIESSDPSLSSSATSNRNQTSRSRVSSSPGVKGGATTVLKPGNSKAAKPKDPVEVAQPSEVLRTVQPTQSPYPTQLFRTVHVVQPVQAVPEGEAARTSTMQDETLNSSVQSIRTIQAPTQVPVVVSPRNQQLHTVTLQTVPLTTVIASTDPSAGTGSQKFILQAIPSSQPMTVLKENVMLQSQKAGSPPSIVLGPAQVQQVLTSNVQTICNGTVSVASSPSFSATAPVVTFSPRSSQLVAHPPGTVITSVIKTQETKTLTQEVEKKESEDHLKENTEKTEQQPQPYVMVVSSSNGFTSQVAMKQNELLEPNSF
In short: as §1

EHF = target: T5, EHF (Homo sapiens, UniProt Q9NZC4 1-300)
T5 sequence: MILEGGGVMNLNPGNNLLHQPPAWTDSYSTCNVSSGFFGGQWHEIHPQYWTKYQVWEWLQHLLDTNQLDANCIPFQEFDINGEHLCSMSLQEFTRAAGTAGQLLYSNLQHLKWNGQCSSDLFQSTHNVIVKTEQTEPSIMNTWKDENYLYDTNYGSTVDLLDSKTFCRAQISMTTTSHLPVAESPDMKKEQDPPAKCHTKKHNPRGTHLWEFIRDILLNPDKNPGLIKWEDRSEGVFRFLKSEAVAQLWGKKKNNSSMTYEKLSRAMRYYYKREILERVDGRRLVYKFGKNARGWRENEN
In short: as §1

SPI1 = SPI1 (Homo sapiens, UniProt P17947 1-270)
In short: as §1

SPIB = SPIB (Homo sapiens, UniProt Q01892 1-262)
Sequence of SPIB (Q01892 whole entry): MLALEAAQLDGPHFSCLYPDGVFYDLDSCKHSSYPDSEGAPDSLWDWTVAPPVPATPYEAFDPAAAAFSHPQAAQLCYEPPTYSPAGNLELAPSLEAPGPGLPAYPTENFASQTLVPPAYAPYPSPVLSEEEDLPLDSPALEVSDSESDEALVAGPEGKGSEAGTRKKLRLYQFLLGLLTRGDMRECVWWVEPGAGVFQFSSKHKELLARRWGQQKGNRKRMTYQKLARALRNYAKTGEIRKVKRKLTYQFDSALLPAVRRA
In short: as §1

ELK3 = target: T6, ELK3 (Homo sapiens, UniProt P41970 1-407)
T6 sequence: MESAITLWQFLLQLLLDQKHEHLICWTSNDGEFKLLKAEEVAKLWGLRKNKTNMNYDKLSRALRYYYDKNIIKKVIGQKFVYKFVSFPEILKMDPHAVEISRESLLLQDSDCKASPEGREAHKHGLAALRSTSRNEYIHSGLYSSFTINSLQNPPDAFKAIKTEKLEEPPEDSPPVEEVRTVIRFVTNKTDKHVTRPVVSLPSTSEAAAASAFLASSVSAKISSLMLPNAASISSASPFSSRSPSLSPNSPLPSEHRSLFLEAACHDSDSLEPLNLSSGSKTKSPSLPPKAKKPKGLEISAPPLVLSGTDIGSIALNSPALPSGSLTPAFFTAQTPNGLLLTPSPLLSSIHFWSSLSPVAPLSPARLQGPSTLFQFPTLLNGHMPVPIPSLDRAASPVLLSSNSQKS
In short: as §1

Row | Sequence | binding signal (FLI1) | binding signal (ELK1) | binding signal (GABPA) | binding signal (ERG) | binding signal (ELF1) | binding signal (EHF) | binding signal (SPI1) | binding signal (SPIB) | binding signal (ELK3)
1 | ACCCCA | 1.05 fold enrichment (6-mer frequency, TF over GST control) | 1.12 fold enrichment (6-mer frequency, TF over GST control) | 1.15 fold enrichment (6-mer frequency, TF over GST control) | 1.08 fold enrichment (6-mer frequency, TF over GST control) | 1.11 fold enrichment (6-mer frequency, TF over GST control) | 1.11 fold enrichment (6-mer frequency, TF over GST control) | 1.08 fold enrichment (6-mer frequency, TF over GST control) | 1.05 fold enrichment (6-mer frequency, TF over GST control) | 1.02 fold enrichment (6-mer frequency, TF over GST control)
2 | CCTCAC | 1.29 fold enrichment (6-mer frequency, TF over GST control) | 1.3 fold enrichment (6-mer frequency, TF over GST control) | 1.26 fold enrichment (6-mer frequency, TF over GST control) | 1.22 fold enrichment (6-mer frequency, TF over GST control) | 1.22 fold enrichment (6-mer frequency, TF over GST control) | 1.28 fold enrichment (6-mer frequency, TF over GST control) | 1.28 fold enrichment (6-mer frequency, TF over GST control) | 1.21 fold enrichment (6-mer frequency, TF over GST control) | 1.33 fold enrichment (6-mer frequency, TF over GST control)
3 | CGTCAC | 1.24 fold enrichment (6-mer frequency, TF over GST control) | 1.27 fold enrichment (6-mer frequency, TF over GST control) | 1.18 fold enrichment (6-mer frequency, TF over GST control) | 1.31 fold enrichment (6-mer frequency, TF over GST control) | 1.24 fold enrichment (6-mer frequency, TF over GST control) | 1.2 fold enrichment (6-mer frequency, TF over GST control) | 1.28 fold enrichment (6-mer frequency, TF over GST control) | 1.18 fold enrichment (6-mer frequency, TF over GST control) | 1.09 fold enrichment (6-mer frequency, TF over GST control)
4 | CCTGCG | 1.27 fold enrichment (6-mer frequency, TF over GST control) | 1.34 fold enrichment (6-mer frequency, TF over GST control) | 1.39 fold enrichment (6-mer frequency, TF over GST control) | 1.27 fold enrichment (6-mer frequency, TF over GST control) | 1.38 fold enrichment (6-mer frequency, TF over GST control) | 1.31 fold enrichment (6-mer frequency, TF over GST control) | 1.23 fold enrichment (6-mer frequency, TF over GST control) | 1.35 fold enrichment (6-mer frequency, TF over GST control) | 1.22 fold enrichment (6-mer frequency, TF over GST control)
5 | TGCCTT | 1.29 fold enrichment (6-mer frequency, TF over GST control) | 1.38 fold enrichment (6-mer frequency, TF over GST control) | 1.54 fold enrichment (6-mer frequency, TF over GST control) | 1.35 fold enrichment (6-mer frequency, TF over GST control) | 1.33 fold enrichment (6-mer frequency, TF over GST control) | 1.3 fold enrichment (6-mer frequency, TF over GST control) | 1.44 fold enrichment (6-mer frequency, TF over GST control) | 1.35 fold enrichment (6-mer frequency, TF over GST control) | 1.24 fold enrichment (6-mer frequency, TF over GST control)
6 | CAATGC | 1.21 fold enrichment (6-mer frequency, TF over GST control) | 1.23 fold enrichment (6-mer frequency, TF over GST control) | 1.21 fold enrichment (6-mer frequency, TF over GST control) | 1.12 fold enrichment (6-mer frequency, TF over GST control) | 1.21 fold enrichment (6-mer frequency, TF over GST control) | 1.17 fold enrichment (6-mer frequency, TF over GST control) | 1.12 fold enrichment (6-mer frequency, TF over GST control) | 1.32 fold enrichment (6-mer frequency, TF over GST control) | 1.21 fold enrichment (6-mer frequency, TF over GST control)
7 | GGTTCC | 1.52 fold enrichment (6-mer frequency, TF over GST control) | 1.64 fold enrichment (6-mer frequency, TF over GST control) | 1.37 fold enrichment (6-mer frequency, TF over GST control) | 1.54 fold enrichment (6-mer frequency, TF over GST control) | 1.53 fold enrichment (6-mer frequency, TF over GST control) | 1.59 fold enrichment (6-mer frequency, TF over GST control) | 1.75 fold enrichment (6-mer frequency, TF over GST control) | 1.59 fold enrichment (6-mer frequency, TF over GST control) | 1.52 fold enrichment (6-mer frequency, TF over GST control)
